Tb PFK block: T. brucei PFK enzyme inhibition; Potency, µM (series often up to 57.5 µM), inactives show top-dose activity, negative = inhibition, most hits filed as inhibitors; T. brucei PFK, ADP-Glo luminescence; O15648; AID 485367; 330,000 compounds, 0.17% hits;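 further: 0% = uninhibited 1x PFK enzyme wells and -100% = no-enzyme wells; nearly all actives have a fitted effect of over 60% in size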
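Activity is normalized to no-enzyme wells (full inhibition) and 1.25 nM enzyme wells (no inhibition). Reaction: 0.5 mM F6P, 0.1 mM ATP, 45 min RT, ADP-Glo luminescence; concentration-response curves fitted and classed by quality.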
TDP1 inh: blocks human tyrosyl-DNA phosphodiesterase 1; 350,000 compounds, 0.28% hits; Potency, µM (highest dose often 130 µM), without a hit: top-dose activity change, negative = inhibition, most hits filed as inhibitors; recombinant TDP1, AlphaScreen DNA substrate cleavage; further: on the % scale 0 is the no-effect control and ±100 the full control effect; nearly all actives have a fitted effect of over 40% in size
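E. coli-derived human Tdp1, 1 nM final. Cpd preinc 15 min RT; substrate 15 nM final, 5 min RT; AS bead mix 10 ug/ml final, 10 min RT. Signal loss = tyrosine-FITC cleavage. No-enzyme wells = max signal.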
VDR inh: blocks the human vitamin D receptor; Potency, µM, inactives show max response, negative = inhibition, hits mostly inhibitors; P11473; VDR-SRC2-3 peptide fluorescence polarization, 2 h; 400,000 compounds, 0.93% hits; further: on the % scale 0 is the no-effect control and ±100 the full control effect
Target sequence (P11473 whole entry, looked up): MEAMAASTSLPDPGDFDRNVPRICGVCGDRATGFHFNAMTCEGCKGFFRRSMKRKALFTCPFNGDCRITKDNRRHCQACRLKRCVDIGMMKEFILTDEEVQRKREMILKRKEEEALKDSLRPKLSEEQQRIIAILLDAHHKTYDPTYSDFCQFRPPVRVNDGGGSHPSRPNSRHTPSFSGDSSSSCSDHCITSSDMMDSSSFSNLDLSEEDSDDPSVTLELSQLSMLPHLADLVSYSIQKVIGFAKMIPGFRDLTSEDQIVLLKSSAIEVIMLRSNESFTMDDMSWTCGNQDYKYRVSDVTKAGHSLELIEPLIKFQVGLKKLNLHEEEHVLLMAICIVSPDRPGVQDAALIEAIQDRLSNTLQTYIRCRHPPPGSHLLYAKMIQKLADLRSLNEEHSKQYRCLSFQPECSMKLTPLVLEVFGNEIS
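After 23 nl compound addition and a short centrifugation, plates sat for 2 hours at ambient temperature; polarization of fluorescence then indicated loss of VDR binding to peptide SRC2-3.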
PLK1 PBD inh: blocks phosphopeptide binding to human PLK1 polo-box domain; Potency, µM, for the others: max response, negative = inhibition, most hits filed as inhibitors; 360,000 compounds, 2.8% hits; P53350; Plk1 PBD binding of FITC phosphopeptide, fluorescence polarization; further: series mostly up to about 57 µM; on the % scale 0 is the no-effect control and ±100 the full control effect; nearly all actives have a fitted effect of over 65% in size
Pin1 inh: blocks the human prolyl isomerase Pin1; Pin1 FP peptide displacement, HiFluor488, 10 min; AID 504891; Potency, µM (top dose mostly 115 µM), for the others: at the top dose activity, negative = inhibition, most hits filed as inhibitors; 390,000 compounds, 0.009% hits; Q13526; active means well fitted inhibition curve with a large enough effect in the polarisation, with a control signal flat, not every such curve was filed as active; inconclusive means small, poorly fitted or top-dose-only effect, or effect the other way, or a change in a side signal; inactive means no such curve, though single readings can be large or run the other way; the % refers to the polarisation; further: on the % scale 0 is the no-effect control and ±100 the full control effect
Target sequence (Q13526 whole entry, looked up): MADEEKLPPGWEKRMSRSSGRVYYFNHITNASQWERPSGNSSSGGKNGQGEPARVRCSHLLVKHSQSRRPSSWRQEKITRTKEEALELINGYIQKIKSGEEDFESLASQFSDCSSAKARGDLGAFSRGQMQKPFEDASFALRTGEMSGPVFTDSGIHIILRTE
S-ASM inh: human S-ASM enzyme inhibition; Potency, µM (top dose mostly 57.5 µM), inactives show at the top dose activity change, negative = inhibition, usual class: inhibitors; placental ASM, HMU-PC fluorogenic substrate, 60 min; 340,000 compounds, 0.006% hits; AID 504937
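HMU-PC0 cleavage (9 uM final) by human placental ASM, 60 min at 37 °C following 10 min compound exposure at RT; stopped at pH 10, fluorescence Ex 386/Em 447 nm.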
Starred values were filed as active, the others as inactive; i = inactive; u = inconclusive; x = no result shown; ! = not confirmed by another sample; [ ] = dose if it differs, or a comment. Rows were chosen to be rich in hits. Some 3.1% of all compounds tested hit in one or more screens of this group. Unless noted, the call rests on the fitted dose curve; in most records, active means well fitted curve in the direction sought with a large enough effect; inconclusive means small, poorly fitted or top-dose-only effect, or another doubt; inactive means no such curve, though single readings can be large; an effect the other way counts as inactive or inconclusive. Potency means the concentration at half of the fitted maximal effect.

SMILES	Tb PFK block	TDP1 inh	VDR inh	PLK1 PBD inh	Pin1 inh	S-ASM inh
Cc1ccccc1CN1CCc2c(OCC(=O)N3CCCCC3)cccc2C1=O	2%	-1%	-30%	30µM*	-5%	-1%
O=C(Nc1ccccc1)C1=C(c2ccccc2)S(=O)(=O)CCS1(=O)=O	u	-10%	22µM*	5.3µM*	-14%	1%
O=S(=O)(Nc1cccc2cccnc12)c1ccc(Br)cc1	x	16%	x	x	1%	x
Cn1c(SCC(=O)NNC(=O)Cc2ccccc2)nc2ccccc2c1=O	1%	-2%	u	3.4µM*	2%	0%
Cc1ccc(-c2csc3nc(-c4ccncc4)[nH]c(=O)c23)cc1	0%	x	-8%	17µM*	u	25%
O=C1CCCC2=C1C1(CCS(=O)(=O)C1)N=C(Nc1nc3ccccc3o1)N2 (stereo unspecified)	x	-8%	x	x	-2%	x
Cc1cc(NC(=O)CSc2nc(N)c(NC(=O)c3ccco3)c(=O)[nH]2)no1	-5%	x	u	30µM*	-10%	3%
COc1ccc(CCNC(=O)c2ccc3c(c2)N(Cc2c(F)cccc2Cl)C(=O)CS3)cc1OC	x	7%	9%	x	11%	x
CCCCCOc1ccc(C(O)C(CN2CCOCC2)c2ccccc2)cc1 (stereo unspecified)	2%	x	-17%	27µM*	2%	-1%
O=C(CCC(=O)c1cccs1)OCc1nnc(-c2ccccc2)o1	0%	5%	-13%	27µM*	-4%	-1%
CCOc1ccc(NCc2cccn2-c2nnc(N3CCC(C(=O)NCCc4ccc(OC)c(OC)c4)CC3)s2)cc1	x	6%	-14%	x	u	x
O=C(Nc1cccnc1Cl)c1cc(-c2ccc(Cl)cc2)on1	2%	7%	-5%	-6%	0%	4%
COc1ccc(/C(C)=N/NC(=O)c2ccccc2OCc2ccccc2)c(OC)c1	-2%	4%	u	19µM*	0%	-9%
COc1ccccc1N(CC(=O)NC(C)(C)C)S(=O)(=O)c1cccs1	-4%	3%	u	27µM*	-3%	7%
O=C1C=C(NCCO)C(=O)c2cnccc21	x	3%	x	x	x	x
COC(=O)C(NC(=O)CNS(=O)(=O)c1ccc(Br)cc1)c1ccccc1 (stereo unspecified)	6%	3%	0%	27µM*	1%	1%
CCCCc1cc2c(cn1)C(=O)C(C)(OC(C)=O)C(=O)C2 (stereo unspecified)	x	5%[21 µM]	x	x	x	x
CCC(=O)Nc1nnc(SCC(=O)N2c3ccccc3CC2C)s1 (stereo unspecified)	-2%	7%	8%	-5%	-4%	2%
COc1cccc(C(Nc2ccccn2)c2oc(CO)cc(=O)c2O)c1 (stereo unspecified)	6%	-4%	u	21µM*	3%	5%
CCOC(=O)c1cnc2ccc(OCC)cc2c1NCc1ccccc1	1%	5%	-18%	-4%	2%	479%
O=C(N/N=C/c1cn(-c2ccccc2)nc1-c1ccc2c(c1)OCCO2)c1ccncc1	2%	50µM*	5%	-24%	u	4%
O=C(/C=C/c1ccc(Br)o1)NCc1ccccc1	-20%	-5%	89µM*	u	u	0%
O=C(CSc1cccc[n+]1[O-])c1cc2ccccc2o1	-10%	8%	-3%	27µM*	4%	2%
C=C1CC[C@H](O)C/C1=C/C=C1\CCC[C@]2(C)[C@@H]([C@H](C)CCCC(C)(C)O)CC[C@@H]12	x	2%	-1%	x	x	x
CCCCCc1ccc(-c2ccc(Br)cc2)nc1	x	3%[12.3 µM]	-23%	x	8%	x
SMILES	Tb PFK block	TDP1 inh	VDR inh	PLK1 PBD inh	Pin1 inh	S-ASM inh
CC(NC(=O)/C(C#N)=C/c1ccc([N+](=O)[O-])o1)c1ccccc1 (stereo unspecified)	-18%	8%	25µM*	24µM*	u	142%
CCOC(=O)C1C(c2ccc(O)c(OC)c2)NC(=O)NC1(O)C(F)(F)F (stereo unspecified)	-4%	0%	-7%	2%	0%	1%
Cc1ccc(S(=O)(=O)NN2C(=O)/C(=C\c3ccc(Cl)cc3)SC2=S)cc1	3%	x	-11%	27µM*	1%	-2%
COc1ccccc1-c1cc(Nc2ccc(F)cc2)ncn1	x	x	-3%	x	x	x
COc1cc(SC#N)ccc1N=Cc1c(C)[nH]n(-c2ccc(C)cc2C)c1=O	x	8%	u	8.4µM*	19%	23%
O=C(NCc1ccc(F)cc1)c1cnc(N2CCOCC2)c2ccccc12	x	0%	18%	x	5%	x
Cc1cc2c(s1)c1cnn(Cc3ccc(C(=O)O)cc3)c(=O)c1n2C	x	x	x	x	-4%	x
CCOc1cccc(C=Nc2cc(C)cc(C)c2O)c1O	-10%	14%	u	24µM*	9%	1%
CCc1ccc(NC(=O)C(C)Sc2nc(-c3ccco3)c(C#N)c(=O)[nH]2)cc1 (stereo unspecified)	1%	2%	u	24µM*	-19%	3%
CC(C)(C)OC(=O)N/N=C\c1ccc(OC(=O)c2ccco2)cc1	-2%	2%	-3%	24µM*	-3%	-7%
COc1cc(NC(=O)c2nn(C)c3c2COc2ccccc2-3)cc(OC)c1OC	x	3%	15%	x	0%	x
COC(=O)C1CCN(C2=C(NS(=O)(=O)c3ccc(Cl)cc3)C(=O)c3ccccc3C2=O)CC1	-7%	x	-20%	21µM*	-5%	-10%
CC1CC=CC2C1C(=O)N(Cc1ccccc1)C2c1ccc(F)c(Br)c1 (stereo unspecified)	x	-3%	u	x	u	x
Cc1cc(C)c(C#N)c(Cl)n1	-5%	2%	-2%	-2%	3%	-2%
COc1cccc(-c2ccc3ncnc(NCc4cccc(F)c4)c3c2)c1	0%	x	x	x	x	x
COc1cc(/C=C2/C(=N)N3C(SC)=NSC3=NC2=O)ccc1OC(=O)c1ccco1	6%	-4%	u	u	31%	-13%
C=CC(C1=CC(=O)C(OC)=C(OC)C1=O)c1ccccc1 (stereo unspecified)	x	20%[56.1 µM]	1µM*	x	x	x
Cc1cccc(NC(=O)c2ccccc2[N+](=O)[O-])n1	4%	7%	8%	-5%	4%	-1%
CC1CCC(=O)N(CCOc2ccccc2)CC1 (stereo unspecified)	1%	x	u	27µM*	-1%	-2%
CCOC(=O)c1c(C)oc2ccc(OCc3cc(C(=O)OC)oc3C)cc12	-1%	-3%	-19%	27µM*	-3%	-6%
COc1ccc(OC)c(NC(=O)C(OC(=O)CNC(=O)c2ccccc2)c2ccccc2)c1 (stereo unspecified)	x	1%	x	x	1%	x
CCC1CCCCN1C(=O)CSc1nc(-c2ccc(OC)cc2)cc(C(F)(F)F)n1 (stereo unspecified)	x	-3%	u	x	2%	x
O=C(Nc1cc(C(=O)Nc2ccccc2C(=O)O)cc(C(=O)Nc2ccccc2C(=O)O)c1)c1ccccc1	-6%	0%	u	21µM*	u	-22%
Cc1ccc(NC(=O)C2(c3ccccc3)CCOCC2)cc1	1%	2%	-15%	27µM*	2%	-1%
CCOc1ccccc1OCC(=O)NCc1ccco1	u	-11%	-2%	-21%	u	0%
CCC(C)Nc1nc(-c2ccc3c(c2)NC(=O)CO3)cs1 (stereo unspecified)	4%	5%	-19%	30µM*	4%	-6%
O=C(Nc1cc(S(=O)(=O)N2CCOCC2)ccc1N1CCOCC1)c1ccc(Cl)nc1	0%	1%	-23%	30µM*	-2%	0%

Assay outcomes as filed in PubChem.
